Measured values from the supplement of paper PMC6897291.
Where a name gives a salt, the structure may show the parent alone.

Experiments:
U-2932 [1] = assay: growth inhibition by drug alone (1 - RLU/untreated control) (fraction); higher = stronger inhibition; details: 177Lu-lilotomab satetraxetan 0 ug/ml
Summary of the method: (§1)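 With or without 18 h pretreatment by a radiolabelled anti-CD37 antibody conjugate (~600 MBq/mg; 0.5 µg/ml RIVA, 1 µg/ml U-2932), RIVA and U-2932 cells were washed and plated at 3,000 cells/well. Pre-printed compound doses were 10/100 nM for RIVA and 10/1,000 nM for U-2932. Growth inhibition uses RealTime-Glo RLU relative to the untreated no-drug wells. The calculation is 1 − RLU/mean of 48 such wells per plate, with reads daily from day 3 after 1 h at 37°C.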

RIVA [2] = assay: as above; details: 177Lu-lilotomab satetraxetan 0 ug/ml
Summary of the method: as §1

U-2932 [3] = assay: growth inhibition by drug plus 177Lu-lilotomab satetraxetan (1 - RLU/untreated control) (fraction); higher = stronger inhibition; details: 177Lu-lilotomab satetraxetan 1 ug/ml
Summary of the method: as §1

RIVA [4] = assay: as above; details: 177Lu-lilotomab satetraxetan 0.5 ug/ml
Summary of the method: as §1

Structure (SMILES) | growth inhibition by drug alone (U-2932 [1]; 10 nM, time (day): 3) | growth inhibition by drug alone (U-2932 [1]; 10 nM, time (day): 4) | growth inhibition by drug alone (U-2932 [1]; 10 nM, time (day): 5) | growth inhibition by drug alone (U-2932 [1]; 10 nM, time (day): 6) | growth inhibition by drug alone (U-2932 [1]; 1000 nM, time (day): 3) | growth inhibition by drug alone (U-2932 [1]; 1000 nM, time (day): 4) | growth inhibition by drug alone (U-2932 [1]; 1000 nM, time (day): 5) | growth inhibition by drug alone (U-2932 [1]; 1000 nM, time (day): 6) | growth inhibition by drug alone (RIVA [2]; 10 nM, time (day): 3) | growth inhibition by drug alone (RIVA [2]; 10 nM, time (day): 4) | growth inhibition by drug alone (RIVA [2]; 10 nM, time (day): 5) | growth inhibition by drug alone (RIVA [2]; 10 nM, time (day): 6) | growth inhibition by drug alone (RIVA [2]; 100 nM, time (day): 3) | growth inhibition by drug alone (RIVA [2]; 100 nM, time (day): 4) | growth inhibition by drug alone (RIVA [2]; 100 nM, time (day): 5) | growth inhibition by drug alone (RIVA [2]; 100 nM, time (day): 6) | growth inhibition by drug plus 177Lu-lilotomab satetraxetan (U-2932 [3]; 10 nM, time (day): 3) | growth inhibition by drug plus 177Lu-lilotomab satetraxetan (U-2932 [3]; 10 nM, time (day): 4) | growth inhibition by drug plus 177Lu-lilotomab satetraxetan (U-2932 [3]; 10 nM, time (day): 5) | growth inhibition by drug plus 177Lu-lilotomab satetraxetan (U-2932 [3]; 10 nM, time (day): 6) | growth inhibition by drug plus 177Lu-lilotomab satetraxetan (U-2932 [3]; 1000 nM, time (day): 3) | growth inhibition by drug plus 177Lu-lilotomab satetraxetan (U-2932 [3]; 1000 nM, time (day): 4) | growth inhibition by drug plus 177Lu-lilotomab satetraxetan (U-2932 [3]; 1000 nM, time (day): 5) | growth inhibition by drug plus 177Lu-lilotomab satetraxetan (U-2932 [3]; 1000 nM, time (day): 6) | growth inhibition by drug plus 177Lu-lilotomab satetraxetan (RIVA [4]; 10 nM, time (day): 3) | growth inhibition by drug plus 177Lu-lilotomab satetraxetan (RIVA [4]; 10 nM, time (day): 4) | growth inhibition by drug plus 177Lu-lilotomab satetraxetan (RIVA [4]; 10 nM, time (day): 5) | growth inhibition by drug plus 177Lu-lilotomab satetraxetan (RIVA [4]; 10 nM, time (day): 6) | growth inhibition by drug plus 177Lu-lilotomab satetraxetan (RIVA [4]; 100 nM, time (day): 3) | growth inhibition by drug plus 177Lu-lilotomab satetraxetan (RIVA [4]; 100 nM, time (day): 4) | growth inhibition by drug plus 177Lu-lilotomab satetraxetan (RIVA [4]; 100 nM, time (day): 5) | growth inhibition by drug plus 177Lu-lilotomab satetraxetan (RIVA [4]; 100 nM, time (day): 6)
CCCC(CCC)C(=O)O [Valproic acid sodium salt (Sodium valproate)] | 0.135 | 0.0829 | -0.0268 | -0.0189 | -0.0134 | 0.0276 | -0.0122 | -0.131 | -0.0545 | -0.0344 | -0.0932 | -0.3 | 0.0331 | 0.00236 | -0.00506 | -0.0995 | 0.0169 | 0.0448 | 0.0823 | 0.106 | -0.06 | 0.0571 | 0.0167 | 0.0659 | 0.442 | 0.551 | 0.566 | 0.583 | 0.469 | 0.539 | 0.543 | 0.523
CO[C@H]1C[C@@H]2CC[C@@H](C)[C@@](O)(O2)C(=O)C(=O)N2CCCC[C@H]2C(=O)O[C@H]([C@H](C)C[C@@H]2CC[C@@H](OCCO)[C@H](OC)C2)CC(=O)[C@H](C)/C=C(\C)[C@@H](O)[C@@H](OC)C(=O)[C@H](C)C[C@H](C)/C=C/C=C/C=C/1C [Everolimus (RAD001)] | 0.744 | 0.686 | 0.591 | 0.52 | 0.743 | 0.728 | 0.667 | 0.605 | 0.776 | 0.768 | 0.744 | 0.653 | 0.811 | 0.826 | 0.827 | 0.801 | 0.69 | 0.625 | 0.558 | 0.538 | 0.719 | 0.729 | 0.706 | 0.702 | 0.821 | 0.838 | 0.833 | 0.788 | 0.833 | 0.865 | 0.876 | 0.873
Cc1cc(O)c2c(c1)C(=O)c1cccc(O)c1C2=O [Chrysophanic acid (Chrysophanol)] | -0.0586 | -0.0671 | -0.0488 | 0.0657 | -0.0803 | -0.0522 | -0.0654 | 0.0406 | -0.266 | -0.269 | -0.305 | -0.322 | -0.0635 | -0.135 | -0.0963 | -0.115 | -0.0546 | -0.0035 | 0.0467 | 0.1 | -0.0941 | -0.0464 | -0.00693 | 0.13 | 0.425 | 0.48 | 0.511 | 0.511 | 0.489 | 0.543 | 0.559 | 0.574
C[C@@H]1C[C@H]2[C@@H]3CCC4=CC(=O)C=C[C@]4(C)[C@@]3(F)[C@@H](O)C[C@]2(C)[C@@]1(O)C(=O)CO [Dexamethasone] | 0.345 | 0.301 | 0.236 | 0.236 | 0.466 | 0.472 | 0.362 | 0.306 | 0.0365 | 0.0468 | -0.018 | -0.23 | -0.0879 | -0.051 | -0.149 | -0.312 | 0.277 | 0.301 | 0.26 | 0.353 | 0.422 | 0.466 | 0.406 | 0.431 | 0.415 | 0.467 | 0.484 | 0.498 | 0.362 | 0.429 | 0.417 | 0.414
CC(C)(C)c1cnc(CSc2cnc(NC(=O)C3CCNCC3)s2)o1 | -0.112 | -0.121 | -0.0865 | -0.0439 | 0.946 | 0.962 | 0.971 | 0.978 | -0.214 | -0.262 | -0.264 | -0.28 | -0.524 | -0.411 | -0.58 | -0.723 | -0.136 | -0.0562 | 0.00872 | 0.121 | 0.955 | 0.966 | 0.975 | 0.983 | 0.484 | 0.533 | 0.556 | 0.564 | 0.267 | 0.359 | 0.373 | 0.353
CC(C)Oc1cc(Nc2nc(N[C@@H](C)c3ccc(F)cn3)ncc2Cl)n[nH]1 | 0.14 | 0.0983 | -0.0668 | -0.0699 | 0.0367 | 0.0436 | -0.032 | -0.0869 | 0.0887 | 0.104 | 0.0671 | -0.147 | -0.29 | -0.178 | -0.215 | -0.331 | 0.116 | 0.157 | 0.213 | 0.262 | 0.11 | 0.174 | 0.221 | 0.323 | 0.626 | 0.642 | 0.679 | 0.662 | 0.487 | 0.557 | 0.57 | 0.574
